Shown are actives, neighbours in structure and some others; about 2.8% of the full set was active somewhere.
CtBP-E1A blk – inhibitors of CtBP/E1A interaction | activity change, % (test concentration not listed) | AID 651724 | hit rate 0.49% among 340,000 | AlphaScreen GST-E1A/His-CtBP binding, 1536-well; stronger effect = lower value; in the data active means activity change below about -65%; inconclusive means mostly about -30% to -63%; further: on the % scale 0 is the no-effect control and ±100 the full control effect
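GST-E1A and His-tagged CtBP (125 nM each as 5X stock) were preincubated with pin-transferred compound for 2 h at 37 °C in the dark, then glutathione donor and nickel acceptor beads were added for 1 h before AlphaScreen reading.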
HepG2 tox – kills HepG2 cells in TGF-b inhibitor counter-screen | HepG2 CAGA-GFP viability, ATP luminescence, 18 h | Potency, µM (highest dose often 46.1 µM), inactives show at the top dose activity change, negative = cytotoxicity, most hits filed as cytotoxic | hit rate 0.76% among 410,000 | AID 588856; further: potency means the concentration at half of the fitted maximal effect
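CellTiter-Glo luminescence gave cytotoxicity after 18 hours at 37 degrees C. The cells were HepG2 CAGA-GFP in 1% FBS DMEM, stimulated with 500 pg/mL TGF-beta after compound addition. %Activity was normalised to no-cell wells (complete cell-killing) and DMSO (no toxicity), and curves were fitted and classified.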
S2 tox – viability counter-screen for ATXN expression inhibitors; S2 cells (HEK-293 line with an ATXN2-luciferase reporter) viability, CellTiter-Fluor protease fluorescence, 24 h; Potency, µM (titrated, usually from 56.7 µM), most hits filed as cytotoxic; hit rate 0.49% among 400,000; AID 651635; further: potency means the concentration at half of the fitted maximal effect; nearly all actives have a fitted effect of over 40% in size
Six1-Eya2 blk – Six1/Eya2 interaction inhibition; AlphaScreen GST-Six1/His-Eya2 binding, biochemical; stronger effect = lower value; activity change, % (test concentration not listed); AID 651725; hit rate 0.56% among 360,000; in the data active means activity change below about -65%; inconclusive means mostly about -30% to -63%; further: on the % scale 0 is the no-effect control and ±100 the full control effect
Target sequence (O00167 whole entry, looked up): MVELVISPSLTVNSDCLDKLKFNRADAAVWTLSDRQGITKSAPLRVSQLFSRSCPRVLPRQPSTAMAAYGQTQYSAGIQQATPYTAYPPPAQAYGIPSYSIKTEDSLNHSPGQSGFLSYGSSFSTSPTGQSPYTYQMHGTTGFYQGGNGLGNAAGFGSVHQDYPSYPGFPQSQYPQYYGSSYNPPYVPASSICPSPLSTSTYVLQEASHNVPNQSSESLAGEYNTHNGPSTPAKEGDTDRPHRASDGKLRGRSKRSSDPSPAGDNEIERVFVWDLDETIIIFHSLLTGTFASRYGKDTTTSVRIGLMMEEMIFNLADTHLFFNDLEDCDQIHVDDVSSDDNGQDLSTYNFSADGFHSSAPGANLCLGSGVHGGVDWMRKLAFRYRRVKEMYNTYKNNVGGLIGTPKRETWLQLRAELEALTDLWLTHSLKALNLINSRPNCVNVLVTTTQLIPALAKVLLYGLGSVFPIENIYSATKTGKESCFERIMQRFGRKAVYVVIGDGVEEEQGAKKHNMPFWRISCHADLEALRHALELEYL
Target sequence (Q15475 whole entry, looked up): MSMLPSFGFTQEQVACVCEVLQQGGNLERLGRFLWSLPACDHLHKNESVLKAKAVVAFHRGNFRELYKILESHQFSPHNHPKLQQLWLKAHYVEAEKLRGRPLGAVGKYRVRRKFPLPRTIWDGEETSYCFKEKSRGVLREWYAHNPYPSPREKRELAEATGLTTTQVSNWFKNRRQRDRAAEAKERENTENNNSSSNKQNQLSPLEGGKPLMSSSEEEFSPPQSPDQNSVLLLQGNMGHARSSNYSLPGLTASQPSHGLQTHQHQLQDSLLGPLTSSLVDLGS
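Homogeneous AlphaScreen proximity assay pairing GST-Six1 with His-tagged Eya2 (added as 5X mix: 250 nM and 500 nM) in 50 mM Tris pH 8.0, 300 mM NaCl, 1 mM TCEP. Glutathione donor and nickel acceptor beads; 1 h, 37 °C, dark.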
TGFb SMAD3 inh – TGF-b pathway inhibition; HepG2 CAGA-GFP TGF-b/SMAD3 reporter, GFP fluorescence, 18 h; TGF-beta stimulated, 500 pg/mL final; Potency, µM (doses to about 46.1 µM), without a hit: at the top dose activity, negative = inhibition, usual class: inhibitors; hit rate 1.2% among 410,000; further: potency means the concentration at half of the fitted maximal effect; on the % scale 0 is the no-effect control and ±100 the full control effect; nearly all actives have a fitted effect of over 65% in size
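First, reporter cells (HEPG2 CAGA-GFP) rested 2 h at 37 degrees C. Next, compounds were pinned in and TGF-beta added to 500 pg/mL final. After 18 h, GFP was imaged per cell and summed per well.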
ATXN2 expr inh – inhibitors of ATXN2 expression; HEK-293 ATXN2-luciferase reporter, luminescence, 24 h; AID 1745845; Potency, µM (doses to about 57 µM), inactives show at the top dose activity change, negative = inhibition, most hits filed as inhibitors; hit rate 0.72% among 360,000; further: potency means the concentration at half of the fitted maximal effect; on the % scale 0 is the no-effect control and ±100 the full control effect; nearly all actives have a fitted effect of over 55% in size
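qHTS (up to 57 uM final) was run with 24 h compound exposure of reporter cells at 37 °C. Each well was multiplexed: SteadyGlo luminescence measured ATXN2-luciferase expression after a fluorogenic Gly-Phe-AFC viability readout (25 uM final).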
The depositor's hits bear a star; i = inactive; ? = inconclusive; . = no result shown; ! = not active in a repeat. Unless noted, the call rests on the fitted dose curve; in most records, active means well fitted curve in the direction sought with a large enough effect; inconclusive means small, poorly fitted or top-dose-only effect, or another doubt; inactive means no such curve, though single readings can be large; an effect the other way counts as inactive or inconclusive.

SMILES	CtBP-E1A blk	HepG2 tox	S2 tox	Six1-Eya2 blk	TGFb SMAD3 inh	ATXN2 expr inh
NC(=O)c1ccc(N(C(N)=O)c2c(F)cccc2F)nc1-c1ccc(F)cc1F	.	.	.	.	.	-16.8%
COc1ccc(NS(=O)(=O)c2ccc(-c3cnc(C4CC4)o3)cc2)cc1OC	.	-21.6%	i	-9.9	-30.7%	.
CCOc1cc2nc(-c3ccc(OC)c(OC)c3)nc(NCCCN3CCOCC3)c2cc1OC	-88.2*	-15.6%	i	-91.0*	4.9%	-12.4%
COc1cc(NC(=O)c2ccccc2Cl)c2ncccc2c1	20.6	-29.1%	i	12.3	?	-15.9%
CSc1nnc(CNC(=O)c2c(-c3ccccc3)noc2C)n1-c1ccc(F)cc1	.	.	i	.	.	.
O=C(Cc1cccc2ccccc12)Nc1ccc(Br)cc1C(=O)O	.	14.1µM*	.	-25.9	-23.2%	.
CCC(O)c1cnc(OCc2ccccc2)nc1OCc1ccccc1 (configuration not stated)	-2.3	14.1µM*	i	1.4	?	.
C=C1C(=O)[C@]23C[C@H]1CCC2[C@]1(C)C(=O)CC[C@@](C)(C(=O)O)C1C[C@@H]3O (some centres not stated)	5.8	-86.9%	12.6µM*	-1.4	?	8.91µM*
COc1cccc(/C=N/NC(=O)CNC(=O)COc2cccc(C)c2)c1O	.	-17.4%	?	-72.9*	?	.
O=C(NCCc1ccccc1)c1ccc2c(c1)nc1n2CCOC1	.	1.9%	.	.	26.1%	.
CC(C)C(NS(C)(=O)=O)c1nnc2n1CCN(Cc1cccc3ncccc13)CC2 (configuration not stated)	.	.	i	.	.	.
O=C(NCC(c1cccnc1)N1CCc2ccccc21)c1cccc(F)c1 (configuration not stated)	.	-22.0%	.	.	?	.
CS(=O)(=O)c1ccc(C(=O)NCCN2C(=O)S/C(=C\c3cccnc3)C2=O)cc1[N+](=O)[O-]	.	-142.1%	.	-2.7	14.1µM*	.
Cn1c(=O)c2cc(S(=O)(=O)NCCC(=O)N3CC=C(c4ccccc4)CC3)ccc2n(C)c1=O	-85.9*	-17.5%	i	?	-38.9%	-23.5%
CC(=O)/C=C/C=C1/C2CCC(C2)C1(C)C (configuration not stated)	.	.	i	.	.	-4.8%
NC(=O)N=Nc1c2[nH]c3ccccc3nc-2c2ccccc12	-69.1*	-11.6%	?	?	-24.9%	?
COc1ccc(-c2nc3ccc(C)cn3c2Cc2ccc(C)cc2)cc1OC	-14.3	-25.4%	.	-6.3	?	-14.4%
Cc1ccc(C)c(CN2C(=O)c3ccccc3S(=O)(=O)c3ccc(C(=O)NCCC4=CCCCC4)cc32)c1	.	2.9%	.	.	.	.
Cc1nc2ccn(Cc3ccco3)c(=O)c2cc1C(=O)NCc1ccc(Cl)cc1	.	-19.8%	.	.	10µM*	.
COc1ccc(C(=O)n2nc(-c3ccco3)nc2NCc2cccs2)cc1	.	-53.7%	i	.	1.0%	0.7%
COc1ccc(Nc2nnc(-c3ccccc3)c3ccccc23)cc1C(=O)N1CCCCC1	-18.9	-12.1%	i	-8.6	-26.7%	-0.2%
CN(C1=C(N2CCOCC2)C(=O)c2ccccc2C1=O)c1ccccc1	?	-1.5%	?	-81.9*	10µM*	0.0%
CN(C)CCCn1c(=O)n(Cc2ccco2)c(=O)c2c3c(sc21)CCCCC3	-13.8	12.6µM*	i	-15.5	?	-17.2%
CC(C)(C)c1ccc(C(=O)N2CCCCCC2=O)cc1	4.5	-19.8%	i	7.4	13.0%	6.31µM*
CC1=C(C(=O)OC(C)C)C(c2cccs2)C(C(=O)OC(C)C)=C(C)N1	6.0	-41.1%	i	7.7	17.8µM*	-18.2%
SMILES	CtBP-E1A blk	HepG2 tox	S2 tox	Six1-Eya2 blk	TGFb SMAD3 inh	ATXN2 expr inh
CCCc1nc2c(=O)n(C)c(=O)nc-2n(C)n1	-6.4	1.12µM*	.	0.5	1.12µM*	4.23µM*
COc1cc(OC)cc(-c2cc3nc(C)c(CCC(=O)O)c(C)n3n2)c1	?	0.0%	i	?	-0.4%	0.708µM*
COc1ccc(O)c(/C=N/n2c(-c3ccco3)csc2=Nc2cccnc2)c1	?	-39.0%	i	?	?	-21.6%
COc1ccc(NC2=NC3(CCCCC3)N=C(N)N2)cc1	-2.7	-3.8%	i	-13.3	-10.7%	2.8%
Cc1cc(C)c2c(=O)n(CC(=O)NCCCN3CCN(c4ccccc4F)CC3)sc2n1	-1.8	-37.3%	18.9µM*	0.8	?	?
CC(Nc1nc(-c2ccccc2)nc2ccccc12)c1ccccc1 (configuration not stated)	0.0	-27.8%	?	1.6	?	-5.6%
O=C(/C=C/c1ccccc1)c1ccc(NC2=NCCCS2)cc1	3.3	-65.8%	i	2.8	?	57.1%
Cc1ccc(C)c(CN2C(=O)c3ccccc3S(=O)(=O)c3ccc(C(=O)NCCCN4CCCC(C)C4)cc32)c1 (configuration not stated)	.	11.2µM*	.	.	.	.
Nc1c(C(=O)N2CCOCC2)sc2nc3c(cc12)CCC3	5.5	-1.9%	i	2.4	2.4%	0.3%
COc1ccccc1CNS(=O)(=O)c1cc(C(=O)Nc2cccc(C(F)(F)F)c2)ccc1F	.	-17.7%	.	.	11.2µM*	.
CC(=NNC(=O)c1ccncc1)c1ccccc1Cl	5.2	-21.1%	i	9.3	3.3%	3.7%
CN1Cc2cc(C(=O)N3CCC(C4CCNCC4)CC3)ccc2N[C@@H](CC(=O)O)C1=O	.	.	i	.	.	0.9%
CCOC(=O)c1cc(S(=O)(=O)N2CCN(c3cc(C)ccc3C)CC2)[nH]n1	.	-49.7%	i	.	?	-8.5%
Cc1cnc(NC(=O)CCCc2nc3ccccc3s2)s1	-2.6	-3.6%	?	-9.0	?	2.51µM*
Cc1cc(C2(c3ccc(O)c(C)c3)OC(=O)c3ccccc32)ccc1O	-1.5	5.6%	i	-9.9	?	-0.8%
COC(=O)C1=C(C)N(Cc2ccccc2)C(=S)N[C@H]1c1ccc(Br)cc1	-10.4	-1.4%	?	-20.9	12.6µM*	?
CC(=O)Nc1ccc(Cl)cc1C(=O)c1ccc[nH]1	0.8	-0.3%	i	1.4	5.7%	.
O=C(NCc1ccccc1)C(=O)NCC(c1cccs1)S(=O)(=O)c1ccccc1 (configuration not stated)	.	-10.8%	i	.	-7.8%	-9.5%
CCC(CNc1cc(OC)cc2cccnc12)NC1CCCCC1 (configuration not stated)	.	-109.1%	17.8µM*	-12.7	?	.
Cc1ccc(-n2nc(C)c3nc(CCC(=O)Nc4ccc(F)cc4)c(=O)n(C)c32)cc1	.	1.3%	i	.	?	8.5%
